RORg inh: blocks mouse ROR gamma transcriptional activity; P51450; Drosophila S2 Gal4-RORgamma UAS-luciferase reporter, 20 h; Potency, µM (doses to about 53.6 µM), without a hit: at the highest dose activity change, negative = inhibition, most hits filed as inhibitors; 310,000 tested, 5.4% active; AID 2551; also: nearly all actives have a fitted effect of over 60% in size
Target sequence (P51450 whole entry, looked up, the tested form may be a part): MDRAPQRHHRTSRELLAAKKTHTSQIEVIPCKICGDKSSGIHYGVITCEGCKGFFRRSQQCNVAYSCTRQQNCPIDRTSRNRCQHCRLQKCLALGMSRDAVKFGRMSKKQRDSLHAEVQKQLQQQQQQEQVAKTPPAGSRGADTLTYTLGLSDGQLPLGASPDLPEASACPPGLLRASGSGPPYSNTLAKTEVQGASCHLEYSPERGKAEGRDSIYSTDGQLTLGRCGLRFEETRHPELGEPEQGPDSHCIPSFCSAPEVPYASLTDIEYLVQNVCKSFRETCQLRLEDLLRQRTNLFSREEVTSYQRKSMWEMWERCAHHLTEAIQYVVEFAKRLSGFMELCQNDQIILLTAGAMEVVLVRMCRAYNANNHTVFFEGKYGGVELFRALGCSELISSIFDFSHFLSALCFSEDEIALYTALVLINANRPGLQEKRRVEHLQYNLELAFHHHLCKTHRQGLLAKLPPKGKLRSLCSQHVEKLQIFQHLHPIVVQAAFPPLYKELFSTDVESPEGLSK
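Read-out: Photinus luciferase luminescence; inhibitors lower reporter signal. Insect Schneider cells with Gal4-ROR gamma fusion under metallothionein promoter, UAS reporter; 700 uM final copper sulfate induction, 20 hr, ambient temperature.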
Gal4-VP16 FLuc: inhibits Gal4-VP16 luciferase reporter, ROR gamma counter-screen | Drosophila S2 Gal4-VP16 UAS-luciferase, luminescence, 20 h | Potency, µM (highest dose often 53.6 µM), for inactives: at the highest dose activity, negative = inhibition, usual class: inhibitors | 310,000 tested, 3.5% active;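 also: Gal4-VP16 expression switched on by copper sulfate through the metallothionein promoter; nearly all actives have a fitted effect of over 50% in size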
TDP1 inh: blocks human tyrosyl-DNA phosphodiesterase 1 | Q9NUW8 | recombinant TDP1, AlphaScreen DNA substrate cleavage | Potency, µM (titrated, usually from 130 µM), for inactives: top-dose activity change, negative = inhibition, most hits filed as inhibitors | 350,000 tested, 0.28% active | AID 485290; also: nearly all actives have a fitted effect of over 40% in size
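E. coli-derived human Tdp1, 1 nM final. Cpd preinc 15 min RT; substrate 15 nM final, 5 min RT; AS bead mix 10 ug/ml final, 10 min RT. Signal loss = tyrosine-FITC cleavage. No-enzyme wells = max signal.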
DT40 TDP1 no CPT: qHTS for Inhibitors of human tyrosyl-DNA phosphodiesterase 1 (TDP1): qHTS in cells in absence of CPT | Potency, µM (highest dose often 46.2 µM), inactives show at the highest dose activity change, negative = growth inhibition, usual class: inhibitors | DT40 Tdp1-/- hTDP1 cells, no CPT, ATP luminescence, 48 h | 420,000 tested, 15% active; also: nearly all actives have a fitted effect of over 55% in size
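Cells were dispensed at 400 per well, compounds added by pin tool, plates incubated ≥48 hr at 37 °C, then CellTiter-Glo added for 30 min at room temperature before luminescence reading. Line: DT40 Tdp1-/- complemented with hTDP1; camptothecin omitted.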
DT40 TDP1 CPT: DT40-hTDP1 cell growth loss with CPT; 420,000 tested, 12% active; Potency, µM (top dose mostly 46.2 µM), without a hit: top-dose activity change, negative = growth inhibition, hits mostly inhibitors; chicken DT40 Tdp1-/-;hTDP1 cells + 20 nM CPT, ATP luminescence, 48 h; also: nearly all actives have a fitted effect of over 55% in size
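Cell growth measured by CellTiter-Glo luminescence after a minimum 48 h, 37 C compound exposure with 20 nM CPT in Tdp1-knockout DT40 cells stably expressing hTDP1, seeded 400/well; qHTS titration format.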
* hit, by the source's call; u = inconclusive; x = no result given; [ ] = remark or other dose. Rows were chosen to be rich in hits. Some 19% of all compounds tested hit in one or more screens of this group. Calls follow the shape of the dose curve; as a rule, active = well fitted curve in the direction sought with a large enough effect; inconclusive = small, poorly fitted or top-dose-only effect, or another doubt; inactive = no such curve, though single readings can be large; an effect the other way counts as inactive or inconclusive. % is scaled to controls: 0 for no effect and ±100 for the full control effect; potency is read from the fitted curve at half-maximal effect.

SMILES	RORg inh	Gal4-VP16 FLuc	TDP1 inh	DT40 TDP1 no CPT	DT40 TDP1 CPT
COc1ccc(N(C(=O)c2cccnc2)S(=O)(=O)c2ccccc2)cc1	-0.6%	-8.7%	5.4%	u	6.4%
O=C(c1ccc(-c2ccccc2)cc1)N1CCN(c2ccccc2)CC1	12.9%	20.8%	0.9%	3.0%	-20.4%
CCCCn1nc2cc(C(=O)NCCc3cccs3)ccc2c1OCC	39.8%	19.0%	-2.8%	u	-3.6%
Cc1ccc(C(=O)NCc2ccc3c(c2)OCO3)cc1S(=O)(=O)N1CCCCC1	26.8%	-1.9%	-1.1%	-7.5%	-26.3%
COc1ccc(Cl)cc1NC(=O)Cn1c(=O)n(Cc2ccc(F)cc2)c(=O)c2cccnc21	x	x	-2.0%	9.2µM*	u
COC(=O)c1[nH]c2cc(OC)ccc2c1NC(=O)CN1CCOCC1	u	6.7%	6.7%	x	x
Nc1ccc2cc3ccccc3cc2c1	-0.5%	1.3%	24.5%	u	u
CCc1cc(C(N)=S)ccn1	17.2%	-3.9%	1.0%	7.3%	-11.2%
O=C1CCCCN1CC(=O)N1CCCC(Nc2ccc(F)c(F)c2)C1 (configuration not stated)	13.1%	5.0%	4.0%	u	20.6µM*
Cc1ccc(C)c(NC(=O)c2cc(C)nc3ccccc23)c1	0.9%[1.91 µM]	5.0%	x	u	-24.3%
CCOC(=O)C1(Cc2ccc(OC)cc2)CCN(S(C)(=O)=O)CC1	33.0%	-0.4%	0.0%	-6.0%	-12.3%
CN(C)C(CNC(=O)c1cccc(S(=O)(=O)N2CC3(C)CC2CC(C)(C)C3)c1)c1ccco1 (configuration not stated)	-0.2%[10 µM]	-3.2%	7.0%	16.4µM*	u
Cc1[nH]c2ccccc2c1C(=O)COC(=O)CCS(=O)(=O)c1ccccc1Cl	-25.3%	-11.3%	8.5%	u	u
CCN(Cc1ccccc1)C(c1ccc(C)cc1)c1nnnn1C(C)(C)CC (configuration not stated)	-2.0%	u	-1.0%	13µM*	u
CC1=C(C(=O)OC(C)C)C(c2ccc3c(c2)OCO3)NC(=O)N1 (configuration not stated)	-3.7%	-9.6%	2.7%	-1.2%	-14.0%
CCOc1ccc(CCNC(=O)C2(c3ccccc3)CC2)cc1OCC	4.0%	-0.7%	4.6%	u	u
Nc1nc(-c2ccccc2)[nH]c(=O)c1N	38.3%	-0.2%	-3.8%	u	25.9µM*
Cc1cc(C(C)(C)C)ccc1Oc1cccc2c1S(=O)(=O)N(C1CCCC1)CC(COCc1ccccc1)O2 (configuration not stated)	x	x	x	-86.1%	-84.4%
CCOC(=O)C1=C(CC)Nc2ccccc2N=C1NC(=O)CCNC(C)=O	8.6%	8.3%	-4.2%	u	2.1%
COc1ccc(-c2noc(CN3CCN(c4cccc(Cl)c4)CC3)n2)cc1	x	x	1.3%	u	u
NC(=O)c1ccsc1NC(=O)COC(=O)CNC(=O)c1ccc(F)cc1	x	x	-14.4%	-14.3%	-6.7%
CCOC(=O)c1ccccc1NC(=O)CN(c1ccccc1)S(=O)(=O)c1ccc(OCC)cc1	x	x	x	14.6µM*	23.1µM*
COc1cccc(-c2cc3nc(C)cc(N4CCN(C(=O)c5ccoc5)CC4)n3n2)c1	x	x	x	20.6µM*	u
CC(C)(C)c1ccccc1OCCOCCNCc1ccccc1	-7.4%	-12.3%	x	13µM*	16.4µM*
O=C(c1csnn1)N1CCC2(CCCN(c3ccccn3)C2)CC1	39.1%	8.7%	x	-22.2%	-2.2%
SMILES	RORg inh	Gal4-VP16 FLuc	TDP1 inh	DT40 TDP1 no CPT	DT40 TDP1 CPT
Cc1ccccc1NC(=O)NCC1CCN(c2ccc(S(=O)(=O)N3CCOCC3)cc2)CC1	13.2%	3.1%	10.1%	20.6µM*	23.1µM*
COC(=O)/C(=C/c1c[nH]c2ccccc12)[N+](=O)[O-]	u	20µM*	5.2%	-16.0%	-20.7%
CC(=O)Nc1ccc(N2C(=O)CC(c3ccccc3)CC2=O)cc1	20.9%	-8.7%	1.0%	-18.5%	-16.2%
COc1ccc(C(N)c2nccc3cc(OC)c(OC)cc23)cc1OC (configuration not stated)	-4.7%	-1.4%	x	u	u
CN1/C(=C\C=C2/C(=O)Oc3ccccc3C2=O)C(C)(C)c2ccccc21	-21.2%	-6.6%	2.7%	u	u
Cc1cccc(N2CCN(S(=O)(=O)c3cc(C(=O)Nc4ccc(Oc5ccccc5)cc4)ccc3F)CC2C)c1 (configuration not stated)	x	x	7.8%	2.91µM*	2.06µM*
O=C(Nc1ccc(Br)cc1F)c1ccc2c(c1)N(Cc1ccccc1)C(=O)CS2=O (configuration not stated)	43.0%	7.1%	5.2%	13µM*	9.2µM*
COc1ccc(N2CC(C(=O)Nc3ccccc3-c3nc(-c4ccc(C)cc4)no3)CC2=O)cc1 (configuration not stated)	x	x	8.6%	-7.3%	-3.4%
Cc1ccc(Nc2cc(C)nc3ccccc23)c(C)c1	x	x	x	11.6µM*	11.6µM*
CN(CC(=O)Nc1ccc(N2CCOCC2)cc1)Cc1cc(=O)n2ccsc2n1	29.9%	-18.1%	2.4%	u	18.4µM*
CCC(Sc1nc2cc(OC)c(OC)cc2c2nc(-c3ccccc3)nn12)C(=O)Nc1cccc(C)c1 (configuration not stated)	x	x	4.7%	-9.6%	13.7%
CCCCn1cc(S(=O)(=O)c2ccc(C)cc2)c(=O)c2cc(F)c(N3CCCCC3)cc21	x	x	2.5%	13µM*	18.4µM*
COc1ccc(OC)c(C(=O)Cn2cnc3ccccc3c2=O)c1	4.4%	5.2%	6.6%[0.0935 µM]	-30.0%	-9.9%
CC1(c2ccc(Cl)cc2)NC(=O)N(CC(=O)NCc2ccc(F)cc2)C1=O (configuration not stated)	-37.4%	u	-1.3%	-15.3%	6.7%
COc1ccc(C(=O)Nc2ccc3[nH]c(-c4cccc(OC)c4)cc(=O)c3c2)cc1	1.3%	-14.0%	0.0%	0.651µM*	1.03µM*
Cc1ccc(NC(=O)Nc2ccc3snnc3c2)cc1C	x	x	2.5%	u	u
NC(=O)c1nsc(C(=O)N(CC(=O)NC2CCCCC2)c2cccc(F)c2)c1N	19.4%	12.8%	x	-14.0%	4.7%
Cc1ccccc1-c1cncnc1N(C)Cc1ccco1	-26.3%	-4.3%	22.4µM*	-11.9%	5.3%
CC(=O)Nc1ccc(N2C(=O)CC(Sc3nc4ccccc4s3)C2=O)cc1 (configuration not stated)	2.24µM*	-2.2%[10 µM]	5.4%	u	u
O=C(Nc1ccccc1C(=O)N/N=C/c1ccco1)c1ccc(F)cc1	1.12µM*	5.01µM*	1.3%	-28.9%	-16.4%
CCOC(=O)c1sc2nc(C)nc(NCc3ccccc3OC)c2c1C	27.1%	-13.9%	x	u	23.1µM*
